VACV mCherry inh – inhibitors of vaccinia virus infection (mCherry reporter signal) | actives 0.63% (n = 310,000) | AID 720579 | Vaccinia virus mCherry reporter infection, fluorescence | Potency, µM (top dose mostly 36.5 µM), without a hit: at the highest dose activity change, negative = inhibition, hits mostly inhibitors; calls by dose curve; tested in A549 cells; also: nearly all actives have a fitted effect of over 35% in size
Vaccinia Venus – vaccinia inhibition (Venus reporter). Vaccinia virus Venus reporter expression, fluorescence. Potency, µM (series often up to 36.5 µM), inactives show at the top dose activity change, negative = inhibition, actives largely listed as inhibitors. actives 0.46% (n = 330,000); calls by dose curve; tested in A549 cells; also: nearly all actives have a fitted effect of over 30% in size
AMA1-RON2 inh – AMA1-RON2 (P. falciparum) interaction inhibition | AID 720542 | Potency, µM (titrated, usually from 58.2 µM), for the others: at the highest dose activity change, negative = inhibition, usual class: inhibitors | actives 0.2% (n = 360,000) | AlphaScreen AMA1-biotinylated RON2 peptide binding;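 also: 0% = vehicle wells and -100% = peptide control; nearly all actives have a fitted effect of over 45% in size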
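AMA1 (3D7) with his tag at 25 nM final met compounds first, then biotinylated RON2 peptide at 25 nM; detection used donor plus acceptor beads, 10 µg/mL apiece, read by AlphaScreen after 30 min at room temperature.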
Pf growth 96h – inhibits malaria parasite growth, 96 h; actives 6.9% (n = 320,000); P. falciparum luciferase reporter growth, 96 h; Potency, µM (top dose mostly 28.7 µM), inactives show at the highest dose activity change, negative = inhibition, usual class: inhibitors
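Infected RBCs, 2% Hct / 0.05% parasitemia final; luciferase-reporter P. falciparum; cpd 96 h, 37 C, 5% CO2; luciferase detection reagent; luminescence.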
Pf growth 48h – inhibits P. falciparum growth in the first generation, 48 h; Potency, µM (series often up to 28.7 µM), inactives show at the highest dose activity change, negative = inhibition, actives largely listed as inhibitors; P. falciparum luciferase growth in erythrocytes, 48 h; actives 5.9% (n = 310,000)
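Cell-based growth assay: transgenic P. falciparum expressing firefly luciferase, cultured in red cells within RPMI 1640 containing 0.5% w/v Albumax, 24 mM bicarbonate and gentamycin. A drop in luciferase activity indicates inhibition.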
Numbers without * were called inactive; i = inactive; ? = inconclusive; · = no result shown; ! = a repeat was not active; [ ] = another dose, or the depositor's remark. Sampled rows, rich in hits. Any-hit rate of the full collection: about 8.7%. Unless noted, calls follow the shape of the dose curve; as a rule, active = well fitted curve in the direction sought with a large enough effect; inconclusive = small, poorly fitted or top-dose-only effect, or another doubt; inactive = no such curve, though single readings can be large; an effect the other way counts as inactive or inconclusive. Unless noted, % is scaled to controls: 0 for no effect and ±100 for the full control effect; potency is read from the fitted curve at half-maximal effect.

SMILES	VACV mCherry inh	Vaccinia Venus	AMA1-RON2 inh	Pf growth 96h	Pf growth 48h
Cc1ccnc(SCCn2c(N3CCC(C)CC3)nc3c2c(=O)n(C)c(=O)n3C)n1	·	·	-3%	·	·
COc1ccccc1CNc1ncnc2nc[nH]c12	3.5µM*!	?	1%	?	-2%
CCCCN1C(=O)/C(=C2/Sc3ccc(OC)cc3N2CC)SC1=S	·	·	-1%	9.3µM*	31%
COc1ccc(C(NC(=O)CC(C)C)c2c(O)ccc3ccccc23)cc1 (stereo not drawn)	·	·	-5%	209%	?
COc1ccc(C(=O)/C=C2/Sc3cc4c(cc3N2C)OCO4)cc1	-10%	-9%	-8%	2.1µM*	28%
COc1cc2c(-c3ccc4cc[nH]c4c3)c(-c3ccsc3)oc(=O)c2cc1OC	-19%	-16%	-8%	2.3µM*	?
CCOc1ccc(Nc2c3ccccc3nc3ccccc23)cc1	5.6µM*	?	-17%	2.1µM*	2.9µM*
Nc1nc(NCCCN2CCOCC2)nc(Nc2cccc(Cl)c2)c1[N+](=O)[O-]	-16%	-17%	-6%	?	5.9µM*
O=S1(=O)c2cccc3cccc(c23)N1CCCN1CCN(c2ccc(F)cc2)CC1	·	·	·	-26%	-15%
COc1ccc(-c2ccc3c(c2)c(-c2cccs2)c(-c2cc(OC)cc(OC)c2)n3C)cc1	i	-1%	-1%	?	2.6µM*
COc1ccc(NC(=O)Cc2csc(COc3cccc(C)c3)n2)c(OC)c1	-15%	-5%	·	·	·
CN(C)c1ccc(/C=N/NC(=O)C(=O)/C=C2\NC3(CCCC3)Cc3ccccc32)cc1	i	-14%	7%	2.6µM*	?
CCOC(=O)c1noc2ncnc(N(CCC(=O)OC)c3ccccc3)c12	-7%	-2%	·	·	·
Nc1nonc1-c1noc(CCCCCN2C(=O)c3ccccc3C2=O)n1	-4%	-17%	11%	13µM*	40%
COc1ccc(N2CCN(C(=O)CCNC(=O)c3ccc(C(C)(C)C)cc3)CC2)cc1	·	·	-17%	?	10µM*
O=C(Nc1ccc([N+](=O)[O-])cn1)c1cc(-c2cccc(Cl)c2)nc2ccccc12	-8%	-7%	-1%	-21%	2.1µM*
CCOC(=O)Cc1csc(NC(=S)NC(=O)c2ccc(C)cc2)n1	·	·	52%	3.7µM*	2.9µM*
Cc1cc2oc(=O)cc(CN3CCN(Cc4ccccc4)CC3)c2cc1O	·	·	-3%	?	9.3µM*
COc1ccc(CNC(=O)CCNS(=O)(=O)c2ccc3c(c2)oc(=O)n3C)cc1	-17%	-3%	13%	12µM*	-3%
Cc1ccc(NC(=S)NCCCN2CCOCC2)cc1C	·	·	-4%	-13%	20%
Cc1ccc(C(O)P(=O)(OC2CCCCC2)OC2CCCCC2)cc1 (stereo not drawn)	·	·	-5%	?	·
CN(C)c1ccc(N=Cc2ccncc2)cc1	24%	7%	·	·	·
COc1ccccc1/C=C1\SC(=S)N(CCC(=O)N2CCN(C)CC2)C1=O	?	-26%	?	17%	12µM*
CCOC(=O)C1CCN(c2ncnc3c2nc2n3CCCCC2)CC1	8%	0%	·	·	·
O=C1c2ccccc2C2=Nc3ccccc3SC(c3ccc(Cl)cc3)C12 (stereo not drawn)	-10%	-21%	?	-25%	0.52µM*
CCOc1ccc(Cn2c(CNS(=O)(=O)c3ccc([N+](=O)[O-])cc3)nc3cccnc32)cc1	-19%	-8%	·	·	·
O=C(c1cc(-c2cccc(Cl)c2)nc2ccccc12)N1CCCC1	-5%	-13%	1%	-1%	?
CCOC(=O)c1cccc(NC(=O)CC(c2cc(OC)c(OC)c(OC)c2)N2Cc3ccccc3C2=O)c1 (stereo not drawn)	0%	4%	·	·	·

High-throughput results: PubChem, National Center for Advancing Translational Sciences (NCATS)
